KCNQ2 enhance – potentiators of rat KCNQ2 potassium channel | CHO-K1 KCNQ2, FluxOR thallium flux fluorescence; stronger effect = higher value | B-score at 10 µM | 0.54% of 310,000 active | AID 2239;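 active = fluorescence ratio B-score at least 3 SD of library B-scores, with initial fluorescence B-score within 3 of them, cut at about 5.3 in these data; same plate scores as AID 2156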;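 also: B-score of peak minus minimum over baseline fluorescence ratio after K+ and Tl+ stimulus; positive B-score means potentiation of KCNQ2 with more thallium influx and brighter signal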
KCNQ2 inh – inhibitors of rat KCNQ2 potassium channel; O88943; 1.1% of 310,000 active; AID 2156; B-score at 10 µM; CHO-K1 KCNQ2, FluxOR thallium flux, 20 min; stronger effect = lower value;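 active = fluorescence ratio B-score at most minus 3 library SDs, with starting brightness B-score within 2 library SDs, cut at about -5.5 in these data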
KCNQ2 inh conf – confirmation of rat KCNQ2 potassium channel inhibitors; 57% of 1,000 active; shares compounds with KCNQ2 inh; AID 493025; KCNQ2-expressing cells, thallium flux, inhibition; stronger effect = lower value; activity change, negative = inhibition, % at 10 µM;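 also: 0% = vehicle wells and values are ratio percent relative to vehicle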
KCNQ1 spec – KCNQ2 inhibitor that also affects human KCNQ1 channel | 15% of 1,000 active | activity change, negative = inhibition, % at 10 µM | shares compounds with KCNQ2 inh | KCNQ1-expressing cells, FluxOR thallium flux fluorescence; stronger effect = lower value;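 active = activity change at least 3 SD of negative controls below their mean in both duplicate wells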;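 also: CHO cells stably transfected with KCNQ1 and depolarized by potassium stimulus; peak minus minimum fluorescence over baseline after thallium addition; 0% = vehicle negative control and -100% = blank without thallium stimulus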
Target sequence (P51787 whole entry, looked up): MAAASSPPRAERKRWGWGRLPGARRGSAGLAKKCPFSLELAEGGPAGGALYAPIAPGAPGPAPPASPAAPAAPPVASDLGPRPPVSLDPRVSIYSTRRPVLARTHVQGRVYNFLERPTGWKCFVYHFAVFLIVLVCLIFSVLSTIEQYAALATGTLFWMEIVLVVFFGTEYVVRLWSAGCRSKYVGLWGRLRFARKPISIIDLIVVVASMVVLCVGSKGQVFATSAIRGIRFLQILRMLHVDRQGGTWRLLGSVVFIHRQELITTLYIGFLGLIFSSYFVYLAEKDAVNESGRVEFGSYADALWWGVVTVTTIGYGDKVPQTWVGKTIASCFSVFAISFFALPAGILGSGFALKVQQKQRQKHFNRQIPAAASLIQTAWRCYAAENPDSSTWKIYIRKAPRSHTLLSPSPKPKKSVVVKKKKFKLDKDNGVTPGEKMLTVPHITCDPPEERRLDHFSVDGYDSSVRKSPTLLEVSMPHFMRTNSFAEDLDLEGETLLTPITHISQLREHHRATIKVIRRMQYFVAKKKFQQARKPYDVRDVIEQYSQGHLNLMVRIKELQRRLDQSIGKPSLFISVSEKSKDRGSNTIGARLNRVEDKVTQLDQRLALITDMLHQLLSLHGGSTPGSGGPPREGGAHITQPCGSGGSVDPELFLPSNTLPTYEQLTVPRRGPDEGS
CHO Tl ctr – activity in parental CHO cells lacking KCNQ2. 14% of 1,000 active. thallium flux counter-screen; stronger effect = lower value. shares compounds with KCNQ2 inh. activity change, % at 10 µM;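 also: 0% = vehicle negative controls with stimulus buffer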
KCNQ2 inh confirm – confirmation of rat KCNQ2 potassium channel inhibitors; shares compounds with KCNQ2 inh; KCNQ2-expressing cells, automated patch clamp current; calls only at 10 µM; 49% of 550 active
Active calls of the source: *; i = inactive; · = no result given; + = active, no number. Most compounds without a hit are left out; they make up all but 1.6% or so of the library. Unless noted, no rule for the calls is given here.

SMILES	KCNQ2 enhance	KCNQ2 inh	KCNQ2 inh conf	KCNQ1 spec	CHO Tl ctr	others
CCN(CC)C(=O)c1cc2c(=O)c3cc(F)ccc3oc2nc1C	-9.6	-9.6*	-23%*	i	i	KCNQ2 inh confirm=+
COc1ccc2oc(C(=O)N3CCN(C(c4ccccc4)c4ccccc4)CC3)c(C)c2c1	-10	-10*	i	i	i
COc1ccc(Cc2nnc(SCC(=O)Nc3ccccc3C)n(N)c2=O)cc1	·	i	·	·	·
O=C(NCC(c1cccs1)N1CCOCC1)c1ccc(Cl)s1 (configuration not stated)	-9.7	-9.7*	i	i	i
COc1ccccc1NC(=O)C(C)OC(=O)C1CCC(C(C)(C)C)CC1 (configuration not stated)	-8.4	-8.4*	-31%*	i	i	KCNQ2 inh confirm=i
CCOc1ccc(CN(CCC#N)C(=S)NC(=O)c2ccccc2)cc1	0.91	i	·	·	·
CCC1Oc2ccccc2N(CC(=O)NCc2ccco2)C1=O (configuration not stated)	0.87	i	·	·	·
CN(C)S(=O)(=O)c1ccc(Cl)c(NC(=O)CN2C(=O)NC(C)(C3CC3)C2=O)c1 (configuration not stated)	·	i	·	·	·
CC(C)c1ccc(/C=C(\c2nc3ccccc3[nH]2)S(=O)(=O)c2ccccc2)cc1	·	i	·	·	·
CCOc1ccc(OCCC(=O)N(CC)CC(=O)Nc2ccccc2C(F)(F)F)cc1	·	i	·	·	·
CCOC(=O)C1CCN(c2nc3ccccc3n2CC(=O)c2ccccc2)CC1	·	i	·	·	·
COCCCN(C(=S)Nc1cc(Cl)cc(Cl)c1)C(C)c1ccccn1 (configuration not stated)	-8.5	-8.5*	i	i	i
O=C(NC(Cc1c[nH]c2ccccc12)C(=O)O)c1cccs1 (configuration not stated)	·	i	·	·	·
CC(C)[C@H](NC(=O)OCc1ccccc1)C(=O)OCC(=O)NCCc1ccccc1	-7.1	-7.1*	i	i	i
CC(C)CNC(=S)NC(=O)c1ccc([N+](=O)[O-])cc1	1.8	i	·	·	·
N#C/C(=C/c1ccc(N2CCCCCC2)o1)c1ccc(Cl)cc1	-8.4	-8.4*	-31%*	-28%*	-22%*	KCNQ2 inh confirm=i
Cn1c(=O)n(C)c2cc(NC(=O)Cc3ccccc3[N+](=O)[O-])ccc21	·	i	·	·	·
O=C(Nc1ccc(N2CCOCC2)cc1)c1ccc([N+](=O)[O-])cc1	1.4	i	·	·	·
COc1ccc(C(=O)N/N=C(\C)CC(=O)Nc2cccc(C(F)(F)F)c2)cc1	·	i	·	·	·
CC1CN(S(=O)(=O)c2cccc(C(=O)Nc3ccccc3N3CCCCC3)c2)CC(C)O1 (configuration not stated)	-9.5	-9.5*	-29%*	i	i	KCNQ2 inh confirm=i
CCOC(=O)C1=C(COC(=O)/C=C/c2ccc(OC)cc2OC)NC(=O)NC1C (configuration not stated)	0.71	i	·	·	·
CCN(CC)c1ccc(/C=N/N2CCN(Cc3ccccc3Cl)CC2)c(O)c1	·	i	·	·	·
NC(=O)C1CC(O)CN1c1nc(CN2CCOCC2)nc2scc(-c3ccccc3)c12 (configuration not stated)	-8.9	-8.9*	i	i	i
CN1CCN(CCCN2c3ccccc3Sc3ccc(C(F)(F)F)cc32)CC1	-8.1	-8.1*	-34%*	i	i	KCNQ2 inh confirm=i
Cc1ccc(NS(=O)(=O)c2cccc(C(=O)NCC(c3ccco3)N3CCCCC3)c2)cc1 (configuration not stated)	·	i	·	·	·
SMILES	KCNQ2 enhance	KCNQ2 inh	KCNQ2 inh conf	KCNQ1 spec	CHO Tl ctr	others
CS(=O)(=O)CCC(C(=O)OCC(=O)c1ccc(Cl)cc1)N1C(=O)c2ccccc2C1=O (configuration not stated)	0.36	i	·	·	·
CCc1nc2ccc(F)cc2c(C(=O)NC2CCCCC2C)c1C (configuration not stated)	-7.1	-7.1*	-26%*	i	i	KCNQ2 inh confirm=+
O=[N+]([O-])c1cc(-c2cnc3ccccc3n2)ccc1Oc1ccc(F)cc1	-8.4	-8.4*	-20%*	i	i	KCNQ2 inh confirm=i
O=C(/C=C/c1cccc(C(F)(F)F)c1)Nc1cccc(C(F)(F)F)c1	-8.2	-8.2*	i	i	i
Cc1ccc(/C=C2/C(=O)ON=C2c2ccccc2)o1	-9	-9*	-24%*	i	i	KCNQ2 inh confirm=i
Cc1cc(C)c2c(N)c(C(=O)c3ccccc3)sc2n1	·	i	·	·	·
O=C(NNc1nc2cc3c(cc2s1)OCO3)c1cccc(F)c1	1.1	i	·	·	·
O=C(CNC(=O)C(c1ccccc1)c1ccccc1)OCC(=O)c1cccs1	·	i	·	·	·
Cc1c(N2C(=O)/C(=C/c3ccccc3)SC2=S)c(=O)n(-c2ccccc2)n1C	1.4	i	·	·	·
O=C(CCNC(=O)c1ccc([N+](=O)[O-])cc1)NCCc1ccccc1	0.46	i	·	·	·
O=C(CN1C(=O)C(c2ccccc2)Oc2cccnc21)NCc1ccccc1F (configuration not stated)	-6.8	-6.8*	-22%*	i	i	KCNQ2 inh confirm=+
C=CCSc1nc2c(c(C3CC=CCC3)c1C#N)CCC2 (configuration not stated)	-12	-12*	-32%*	-31%*	-22%*	KCNQ2 inh confirm=i
O=C(Nc1ccc(F)cc1F)c1cccn1-c1ncc(C(F)(F)F)cc1Cl	·	i	·	·	·
O=C(N/C(=C\c1cccc(Br)c1)C(=O)N1CCCCC1)c1ccco1	·	i	·	·	·
CS(=O)(=O)N1CCC(C(=O)NCc2ccc3c(c2)OCO3)CC1	1.1	i	·	·	·
O=C(COc1ccc(Br)cc1CNCCc1ccccc1)NCc1ccccc1	-7.6	-7.6*	-32%*	i	i	KCNQ2 inh confirm=+
Cc1ccc(-c2nn(-c3ccccc3)cc2C(=O)O)o1	·	i	·	·	·
Cc1cc2c(NC3CCCCC3)ncnc2s1	1	i	·	·	·
COc1cc(=O)[nH]c(SCC(=O)Nc2nc3c(s2)CCCC3)n1	0.09	i	·	·	·
COc1ccc(CS(=O)(=O)CC(C)(O)c2ccccc2Cl)cc1 (configuration not stated)	·	i	·	·	·
COc1ccccc1OCC(=O)Nc1cc(Cl)ccc1Oc1ccccc1	-10	-10*	-32%*	-35%*	-30%*	KCNQ2 inh confirm=+
COCc1cc(N2CCCCC2)nc(-c2ccccc2)n1	·	i	·	·	·
CCC1CCCCN1C(=O)c1sc2ncnc(N(CC)CC)c2c1C (configuration not stated)	·	i	·	·	·
O=C(OCC(=O)N(CCc1ccccc1)Cc1ccccc1)c1ccccc1O	-7.2	-7.2*	i	i	i
O=C(CSc1nc2ccccc2c(=O)n1CC1CCCCC1)N1CCOCC1	·	i	·	·	·
COC(=O)c1c(C(=O)OC)c(-c2cccc(F)c2)n2c1CS(=O)C2 (configuration not stated)	0.66	i	·	·	·
CCn1c(C(=O)O)c(CC(=O)Nc2ccc(Br)cc2C)c2ccccc21	0.12	i	·	·	·
CC(C)c1csc(CN2CCC(n3nccc3NC(=O)Cc3ccccc3)CC2)n1	·	i	·	·	·
O=C(Nc1ccc(N2CCOCC2)cc1)Nc1ccc(Cl)c(Cl)c1	-6.6	-6.6*	-28%*	i	i	KCNQ2 inh confirm=i

Source: PubChem BioAssay (Johns Hopkins Ion Channel Center)
